Sampled rows, rich in hits. Any-hit rate of the full collection: about 6.2%.
ATXN2 expr inh = inhibitors of ATXN2 expression | Potency, µM (highest dose often 57 µM), most hits filed as inhibitors | HEK-293 ATXN2-luciferase reporter, luminescence, 24 h | AID 1745845 | hit rate 0.72% among 360,000; note: nearly all actives have a fitted effect of over 55% in size
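ATXN2-luciferase reporter cells (luciferase flanked by upstream and downstream ATXN2 gene portions) were treated 24 h at 37 °C with compounds at up to 57 uM. SteadyGlo luminescence gave expression; GF-AFC fluorescence gave viability.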
S2 tox = cell viability loss in ATXN counter-screen; S2 cells (HEK-293 line with an ATXN2-luciferase reporter) viability, CellTiter-Fluor protease fluorescence, 24 h; Potency, µM (top dose mostly 56.7 µM), most hits filed as cytotoxic; hit rate 0.49% among 400,000; note: nearly all actives have a fitted effect of over 40% in size
HT1080-NT tox = kills 2HG-producing HT-1080-NT fibrosarcoma cells. HT-1080-NT fibrosarcoma viability, CellTiter-Glo ATP luminescence, 48 h. AID 686970. hit rate 1.6% among 360,000. Potency, µM (series often up to 46.1 µM), usual class: cytotoxic;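 note: NT is the 2HG producing partner of a matched IDH1 knockdown line; nearly all actives have a fitted effect of over 55% in size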
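A 48-hour cytotoxicity screen used HT-1080-NT cells plated 2 hours before compound delivery. ATP-based CellTiter-Glo luminescence measured viability, normalized to DMSO and no-cell controls.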
KB-V1 MDR tox = kills drug-selected multidrug resistant KB-V1 cells; KB-V1 MDR cells viability, CellTiter-Glo, 72 h; hit rate 3.4% among 400,000; Potency, µM (top dose mostly 46.1 µM), most hits filed as cytotoxic; note: nearly all actives have a fitted effect of over 60% in size
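KB-V1 MDR subline cells in DMEM (phenol-red free, 10% FBS) exposed to compounds in qHTS concentration series for 72 h at 37 degrees C. Viability read by CellTiter-Glo luminescence; concentration-effect curves fitted after normalization and correction.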
KB-3-1 tox = kills parental KB-3-1 adenocarcinoma cells; KB-3-1 viability, CellTiter-Glo ATP luminescence, 72 h; Potency, µM (titrated, usually from 46.1 µM), hits mostly cytotoxic; hit rate 1.4% among 400,000; AID 1347075; note: nearly all actives have a fitted effect of over 60% in size
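Using CellTiter-Glo luminescence, growth of non-resistant KB-3-1 adenocarcinoma cells is assessed 72 h after pin-tool compound addition at 37 °C. Normalized responses across the concentration series yield fitted curves.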
HT1080 IDH1KD tx = kills HT-1080 cells with IDH1 knockdown. AID 686971. hit rate 2% among 360,000. HT-1080 IDH1 knockdown viability, ATP luminescence, 48 h. Potency, µM (series often up to 46.1 µM), actives largely listed as cytotoxic
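% activity derives from luminescence (CellTiter-Glo), normalised to DMSO and no-cell wells. HT-1080-IDH1KD cells, 750/well, had 48 h compound exposure at 37 °C.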
Numbers stand for hits; n = inactive; u = inconclusive; x = not tested or not shown; [ ] = remark or other dose. Calls come from the whole dose curve; as a rule, active = well fitted curve in the direction sought with a large enough effect; inconclusive = small, poorly fitted or top-dose-only effect, or another doubt; inactive = no such curve, though single readings can be large; an effect the other way counts as inactive or inconclusive.

SMILES | ATXN2 expr inh | S2 tox | HT1080-NT tox | KB-V1 MDR tox | KB-3-1 tox | HT1080 IDH1KD tx
Cc1ccc(CCNC(=O)C2CCN(c3nnc(C)c4c(C)n(-c5ccccc5)nc34)CC2)cc1 | x | x | x | n | n | x
CCc1nc2cc(C(=O)N3CCC[C@H]3CO)cc(NC(=O)c3ccccc3OC)c2n1C | x | n | x | x | x | x
N#C/C(=C\N1CCN(Cc2ccc3c(c2)OCO3)CC1)c1nc2ccccc2s1 | n | n | u | 20.6µM | u | u
NNC(=O)c1ccc(N2CCc3ccccc32)c([N+](=O)[O-])c1 | n | u | n | n | n | n
COc1cc(NC(=S)N2CCN(C/C=C/c3ccccc3)CC2)cc(OC)c1 | n | n | n | n | n | n
O=C(Nc1nc2c(s1)CCCC2)c1ccc(S(=O)(=O)N2CCCc3ccccc32)cc1 | n | n | n | 2.6µM | 5.8µM | n
CCn1c(CNC(=O)c2ccc(OC)cc2)nnc1SCC(=O)Nc1cccc(C)c1 | n | n | x | u | n | x
COc1cc(CN2CCCC(CO)(Cc3cccc(Cl)c3)C2)cc(OC)c1O (centres undefined) | n | x | n | n | n | n
O=C(c1ccc(C(F)(F)F)cc1)N(CCCn1ccnc1)C(c1ccccn1)c1nc2ccccc2[nH]1 (centres undefined) | n | u | n | n | n | n
COc1cc(OC)c(NC(=O)N2CCc3c(sc4c3CCCC4)C2c2ccccc2)cc1Cl (centres undefined) | n | n | x | n | n | x
CCOc1ccccc1NC(=S)N(Cc1cc2ccc(C)cc2[nH]c1=O)CC1CCCN1CC (centres undefined) | n | u | u | n | 13µM | n
CN(C)C(=O)CSc1ncccc1-c1nc2ccccc2[nH]1 | n | n | n | n | n | n
CC(Nc1nc(N2CCNCC2)nc2ccccc12)c1ccccc1 (centres undefined) | u | u | u | n | n | 14.6µM
CC[C@H]1OC(=O)[C@H](C)[C@@H](O[C@H]2C[C@@](C)(OC)[C@@H](O)[C@H](C)O2)[C@H](C)[C@@H](O[C@@H]2O[C@H](C)C[C@H](N(C)C)[C@H]2O)[C@](C)(O)C[C@H](C)C(=NOCOCCOC)[C@H](C)[C@@H](O)[C@]1(C)O | n | n | x | x | x | x
O=S1(=O)C=C(SCc2ccccc2)Nc2ccccc21 | n | n | n | 18.4µM | u | n
COc1ccc(Nc2ncc(C(=O)Nc3cccc(Cl)c3)c3ccccc23)cc1 | n | n | x | n | n | x
CCOC(=O)c1cnc2c(OC)cccc2c1Nc1cccc(O)c1 | n | n | x | 13µM | u | x
CC(C)C[C@H]1CNC(=S)N1C[C@H]1CCCN1C[C@H](Cc1ccc(O)cc1)N1C[C@H](CC(C)C)N(CCc2ccccc2)C1=S | u | u | n | u | u | n
CC(C)C[C@@H](CN1CCCC1CN1C(=S)NC[C@@H]1Cc1ccc(O)cc1)N1C[C@H](Cc2ccccc2)N(CC2CCCCCC2)C1=S (some centres undefined) | n | u | n | u | n | n
O=C(NCCCN1CCN(c2ccccc2F)CC1)c1ccc2nc(N3CCCCC3)sc2c1 | n | n | x | n | n | x
CC(C)c1ccc2[nH]c(O)c(N=NC(=O)c3cccc(S(=O)(=O)N4CCCCC4)c3)c2c1 | n | u | n | 2.3µM | u | n
CCCCCCC#Cc1cncc(C(=O)NNC(=O)Nc2cc(Cl)cc(Cl)c2)c1 | n | n | u | u | n | 21µM
CCOC(=O)c1sc2ncn(CC(=O)Nc3ccc(OC)c(Cl)c3)c(=O)c2c1C | n | n | x | n | n | x
COc1ccccc1-c1nnc2n1N=C(c1ccc(O)c(O)c1)CS2 | n | u | 0.21µM | u | u | u
CC1CCCC(C)N1C(=C(Cl)Cl)C(=C1SCCS1)[N+](=O)[O-] (centres undefined) | n | n | n | u | 25.9µM | n
SMILES | ATXN2 expr inh | S2 tox | HT1080-NT tox | KB-V1 MDR tox | KB-3-1 tox | HT1080 IDH1KD tx
COc1cc(CNCCO)cc(Br)c1OCc1ccccc1Cl | n | n | n | u | u | n
O=C(CCCCn1c(=O)c2ccccc2n(Cc2ccc(Cl)cc2)c1=O)NCc1ccco1 | n | n | u | 4.6µM | 15µM | n[9.24 µM]
COc1cccc(-c2nc3c(c(C)nn3-c3ccccc3)c3cc(OC)c(OC)cc23)c1 | n | n | x | n | n | x
O=C1c2cccc3cccc(c23)C(=O)N1CCN1CCN(CC(O)COc2ccccc2)CC1 (centres undefined) | n | n | n | n | n | n
COc1ccc(-n2nc(C(=O)NCCc3ccc(Cl)cc3)c3c4ccccc4n(C)c3c2=O)cc1 | n | n | x | n | n | x
Cc1cc(C(=O)NCC2CCC3(CCN(Cc4ccc(F)cc4)CC3)O2)n(C)n1 (centres undefined) | x | n | x | x | x | x
N=c1c2c(-c3ccccc3)c(-c3ccccc3)n(Cc3ccco3)c2ncn1CCCn1ccnc1 | n | u | u | 16µM | u | u
COc1ccc(N(C)C(=O)C2CCCN2S(=O)(=O)c2cccc3nsnc23)c(OC)c1 (centres undefined) | x | n | n | n | n | n
COC(=O)c1ccc(CNC(=O)c2ccc(S(=O)(=O)N(C)c3ccccc3OC)cc2)cc1 | n | n | n | n | n | n
CCn1c2ccccc2c2cc(NC(=O)CNCc3ccccc3OC)ccc21 | u | u | 3.66µM | u | u | 6.51µM
CCN(CC)S(=O)(=O)c1cccc(C(=O)N/N=C/c2ccc([N+](=O)[O-])o2)c1 | n | n | u | u | n | 18µM
N#CCC1c2ccccc2CCN1C(=O)Nc1cccc(C(F)(F)F)c1 (centres undefined) | n | n | 12.6µM | n | u | u
CC(C)C[C@@H](CN1CCC[C@@H]1CN1C(=O)C(=O)NC[C@@H]1Cc1ccccc1)N1C[C@H](Cc2ccccc2)N(CC2CCCCC2)C(=O)C1=O | u | 22µM | n | u | u | n
COC(=O)C1=C(C)N(Cc2ccccc2)C(=NCCc2c[nH]c3ccccc23)N[C@H]1c1cccc(F)c1 | u | 22.4µM | u | u | u | n
O=C(Nc1ccccc1N1CCCCC1)c1ccc(F)c(S(=O)(=O)N2CCOCC2)c1 | n | n | n | n | u | n
O=C(NCC1CCCO1)c1nn2c(C(F)(F)F)cc(-c3cc(Br)cs3)nc2c1Br (centres undefined) | n | n | n | n | n | n
CCOC(=O)c1cc2c(=O)n3cccc(C)c3nc2n(CCCOC)c1=NC(=O)c1cccnc1 | n | n | n | 12µM | n | n
CC1CCc2c(sc(NC(=O)/C=C/c3cccs3)c2C(=O)O)C1 (centres undefined) | n | u | n | n | 18µM | u
O=C(NC(c1ccc(Cl)cc1)c1cnccn1)C1CCN(CCOc2ccc(F)cc2)CC1 (centres undefined) | n | n | u | n | n | u
CSCCC(C(=O)Nc1c(C)cccc1C)n1c(-c2cnc(C)cn2)nc2ccccc21 (centres undefined) | x | x | n | u | n | n
Cc1cc(C)c2cccc(NC(=S)NC(=O)c3ccccc3)c2n1 | n | n | 2.5µM | u | n | 2.8µM
Cc1ccc(NC(=O)c2cccc(S(=O)(=O)N(C)c3ccccc3)c2)cc1S(=O)(=O)N1CCOCC1 | n | n | n | 5.17µM | u | n
Cc1ccc(CNC(=O)CNS(=O)(=O)c2ccc(Br)s2)cc1 | n | u | n | n | n | n
Cc1cccn2c(=O)c(C(=O)NC3CC(C)CC(C)(C)C3)c(O)nc12 (centres undefined) | u | u | n | 23µM | u | n

From PubChem BioAssay
